# IMPase cell inh = cell-permeable inhibitors of inositol monophosphatase (IMPase); 120,000 tested, under 10 active; P97697; inhibition (IP1 accumulation), % at 46.1 µM; CHO-M1 cells, IP1 accumulation, HTRF TR-FRET ratio; active = well fitted curve in the direction sought with a large enough effect in the signal ratio, not every such curve was filed as active; inconclusive = small, poorly fitted or top-dose-only effect, or a change in a side signal; inactive = no such curve, though single readings can be large or run the other way; the % refers to the signal ratio;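 note: cells stimulated with carbachol in lithium chloride buffer; plate controls were DMSO basal wells for no effect and reference inhibitor wells for full effect; higher means more IMPase inhibition seen as more IP1 and lower FRET ratio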
# Target sequence (P97697 whole entry, looked up): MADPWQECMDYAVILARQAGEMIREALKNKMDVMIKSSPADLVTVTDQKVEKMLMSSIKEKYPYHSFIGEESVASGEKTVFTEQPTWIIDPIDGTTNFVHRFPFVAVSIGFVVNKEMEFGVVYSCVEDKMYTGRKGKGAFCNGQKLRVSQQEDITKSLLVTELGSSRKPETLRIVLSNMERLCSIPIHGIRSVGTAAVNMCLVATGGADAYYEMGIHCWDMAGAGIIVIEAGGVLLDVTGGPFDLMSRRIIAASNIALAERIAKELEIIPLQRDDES
#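 The IP-One HTRF competitive assay in carbachol-stimulated CHO-M1 cells quantifies cellular IP1. Compounds spanned up to 46 uM final, and activity is expressed as AC50 from concentration-response fits of the ratio and donor data.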
# ALDH1A1 inh = blocks purified human ALDH1A1 activity; hit rate 7.3% among 220,000; Purified ALDH1A1, NADH fluorescence, propionaldehyde substrate; Potency, µM (doses to about 75.3 µM), for the others: top-dose activity, negative = inhibition, hits mostly inhibitors; AID 1030; P00352;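 note: potency is the fitted concentration of half-maximal effect; plate controls were no enzyme wells and a reference inhibitor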
# HPGD block = blocks human HPGD enzyme activity. purified HPGD, NADH fluorescence kinetic, PGE2 substrate. hit rate 4.3% among 150,000. Potency, µM, inactives show at the top dose activity change, negative = inhibition, actives largely listed as inhibitors; note: potency is the fitted concentration of half-maximal effect
# Target sequence (P15428 whole entry, looked up): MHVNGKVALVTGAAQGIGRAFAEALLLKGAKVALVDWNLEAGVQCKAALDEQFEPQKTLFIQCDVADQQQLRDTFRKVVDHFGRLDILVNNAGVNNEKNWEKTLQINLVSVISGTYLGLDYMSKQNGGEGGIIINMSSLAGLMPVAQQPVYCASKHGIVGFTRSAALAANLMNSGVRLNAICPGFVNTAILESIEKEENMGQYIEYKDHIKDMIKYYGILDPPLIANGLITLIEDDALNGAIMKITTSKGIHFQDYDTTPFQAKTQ
#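 20 nM HPGD preincubated 15 min at room temperature with compound in 50 mM Tris-HCl pH 8, 0.01% Tween 20. Started with 1 mM NAD+ and 30 uM prostaglandin E2; NADH fluorescence (360/450 nm) read 5 times over 30-s intervals, last minus first.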
# * marks the source's active call; other numbers are inactive results; u = inconclusive; x = no result given; ! = a repeat was not active; [ ] = dose if it differs, or a comment. Hits are enriched below; roughly 9% of the tested compounds scored in any of these assays. Unless noted, calls come from the whole dose curve; as a rule, active = well fitted inhibition curve with a large enough effect (not every such curve was filed as active); inconclusive = small, poorly fitted or top-dose-only effect, or another doubt; inactive = no such curve, though single readings can be large or run the other way. Unless noted, % is set by controls: 0 for no effect and ±100 for the full control effect.
SMILES,IMPase cell inh,ALDH1A1 inh,HPGD block
CC/C=C\C/C=C\C/C=C\C/C=C\C/C=C\CCCC(=O)NCCO,x,0.5%,-6.5%
NC(=O)c1ncn([C@@H]2O[C@H](CO)[C@@H](O)[C@H]2O)n1,9.7,25.1µM*!,-4.0%
CC[C@@]1(c2ccc(N)cc2)CCC(=O)NC1=O,-4.7[20.6 µM],1.8%[20.9 µM],-11.0%
CC[C@H]1C(=O)OC[C@H]1Cc1cncn1C,8.3,14.5%[13.5 µM],-0.6%
C=CCN1CC[C@]23c4c5ccc(O)c4O[C@@H]2/C(=N/N=C2\CC[C@@]4(O)C6Cc7ccc(O)c8c7[C@@]4(CCN6CC=C)[C@@H]2O8)CC[C@@]3(O)C1C5,x,-8.3%,8.2%
C=CC(C)=O,x,20µM*,-3.4%
Cn1c2ccccc2c2c(C(=O)N3CCC4(CC3)OCCO4)cn(C3CCCCC3)c(=O)c21,-5.7,u,u
CC(N)C(O)c1ccc(O)c(O)c1 (stereo not given),x,0.9%,2.7%
CCC(=NCc1cc(OC)cc(OC)c1)c1c(O)n(C)c(=O)n(C)c1=O,9.7,-4.9%,-19.7%
N[C@H](CCCCCP(=O)(O)O)C(=O)O,-5.9,-2.7%,1.9%
COC1=CC2C3Cc4ccc(OC)c(O)c4[C@]2(CCN3C)CC1=O (stereo not given in full),x,4.3%,-5.2%
C[C@@H]1O[C@H](O[C@@H]2C[C@@H](O)[C@]3(CO)[C@H]4[C@H](O)C[C@]5(C)[C@@H](C6=CC(=O)OC6)CC[C@@]5(O)[C@@H]4CC[C@]3(O)C2)[C@@H](O)[C@H](O)[C@H]1O,x,-5.5%,-2.8%
Brc1ccc(Oc2ccc(Br)cc2Br)c(Br)c1,x,u,-4.3%
CC(C)COC(=O)c1ccccc1C(=O)OCC(C)C,x,u,-8.7%
CN1CCCCC1c1cccnc1 (stereo not given),x,0.8%,x
O=C1/C(=C\c2ccccc2)C[C@@]2(O)[C@H]3Cc4ccc(O)c5c4[C@@]2(CCN3CC2CC2)[C@H]1O5,x,-0.2%,x
CC1CC[C@@]2(OC1)O[C@@H]1[C@@H](O)[C@H]3C4CC[C@H]5C[C@@H](O[C@@H]6O[C@H](CO)[C@H](O[C@@H]7O[C@H](CO)[C@@H](O)[C@H](O[C@@H]8OC[C@@H](O)[C@H](O)[C@H]8O)[C@H]7O[C@@H]7O[C@H](CO)[C@@H](O)[C@H](O[C@@H]8O[C@H](CO)[C@@H](O)[C@H](O)[C@H]8O)[C@H]7O)[C@H](O)[C@H]6O)[C@H](O)C[C@]5(C)C4CC[C@]3(C)[C@H]1[C@@H]2C (stereo not given in full),20.0,3.5%,2.8%
O=C(OCC(=O)N1CCN(c2ccccc2)CC1)c1cnc(Cl)c(Cl)c1,x,8.91µM*,x
C1CCOC1,x,u,-3.5%
CCOC(=O)C(NC(=O)CC)(Nc1ccc(C(O)(C(=O)OCC)C(F)(F)F)cc1C)C(F)(F)F (stereo not given),3.2,10.8%,-0.7%
CC[C@]12CCCN3CCC4(c5ccccc5NC4C(C(=O)O)C1)C32 (stereo not given in full),x,10.5%,-7.3%
O=C(c1ccc(CS(=O)(=O)c2ccc(Br)cc2)o1)N1CCC2(CC1)OCCO2,8.0,-2.7%,-4.9%
c1ccc(C2CNCc3ccccc32)cc1 (stereo not given),x,0.8%,x
O=C(OC1CCN(CCCl)CC1)C(c1ccccc1)c1ccccc1,17.2,8.91µM*,-10.9%
CC[C@]1(C2=NCCN2)Cc2ccccc2O1,0.8,2.0%,-9.1%
SMILES,IMPase cell inh,ALDH1A1 inh,HPGD block
CC(C)C1C(=O)N2CCCC2[C@]2(O)O[C@@](NC(=O)[C@@H]3C=C4c5cccc6[nH]cc(c56)C[C@H]4N(C)C3)(C(C)C)C(=O)N12 (stereo not given in full),-4.9,u,u
O=C(NC(Oc1ccccc1)C(Cl)(Cl)Cl)c1ccccc1 (stereo not given),10.5,19.8%,-9.3%
O=c1[nH]c(SCc2ccccc2Cl)nc2c1CCCC2,3.1,-12.8%,2µM*
C[C@@]12CC[C@H]3[C@@H](CC[C@H]4C[C@@H](O)CC[C@]43C)[C@H]1CC[C@@H]2C(=O)C[C@H](O)C(F)(F)F,x,9.2%[13.5 µM],-13.2%
O=C1NC(=O)N(CCc2ccc(F)cc2)C(=O)/C1=C/c1cccs1,x,1.41µM*,x
CNC(C(=O)c1ccccc1)C(OC)c1ccccc1 (stereo not given),6.0,u,-1.9%
Cc1onc(-c2ccccc2)c1C(=O)N[C@@H]1C(=O)N2[C@@H]1SC(C)(C)[C@@H]2C(=O)O,x,u,0.3%
O=C1N=C(N2CCCCC2)SC1=C1CCCCC1,13.6,8.91µM*,20µM*
Cc1cccc(CS(=O)(=O)Cc2ccc(C(=O)N3CCC4(CC3)OCCO4)o2)c1,22.6,25.1µM*,-3.2%
O=C1Nc2ccc(Cl)cc2C(c2ccccc2Cl)=NC1O (stereo not given),x,12.8%,-0.7%
Cc1cccc(N2C(=O)NC(=O)/C(=C\c3cnc(-c4ccccc4)nc3)C2=O)c1,7.4,11.2µM*,25.1µM*
COC(=O)CCC(=O)Nc1sc(Cc2ccccc2)c(C)c1C(N)=O,x,2µM*,x
CCCCCCCCCCCCCC(=O)O[C@H]1[C@@H](C)[C@@]2(O)[C@@H](C=C(CO)C[C@]3(O)C(=O)C(C)=C[C@@H]23)C2C(C)(C)[C@]21OC(C)=O (stereo not given in full),0.0,x,x
Cc1cc2c(s1)NC(=O)CN=C2c1cccs1,14.5,u,25.1µM*
CC(=O)c1ccc(OC(NC(=O)c2ccco2)C(Cl)(Cl)Cl)cc1 (stereo not given),3.5,u,25.1µM*
CS(=N)(=O)CC[C@@H](N)C(=O)O (stereo not given in full),-2.6[20.6 µM],3.5%[20.9 µM],0.5%
O=[N+]([O-])c1ccccc1,x,31.6µM*,-10.4%
C=CC1CN2CCC1CC2C(OC(=O)OCC)c1ccnc2ccc(OC)cc12 (stereo not given),x,-9.1%,-0.2%
CO[C@H]1C=C2CCN(C)[C@@H]2[C@@H]2c3cc4c(cc3C(=O)O[C@H]21)OCO4,1.3[20.6 µM],u,-3.0%
O=[N+]([O-])c1cccc(O)c1,x,u,-10.1%
CN1CCC(OC(=O)Cc2ccccc2)CC1,x,9.3%,x
Cc1c(N=Nc2c(O)[nH]c(=S)[nH]c2=O)c(=O)n(-c2ccccc2)n1C,23.3,22.4µM*,28.2µM*
CCOc1cc(C=O)ccc1O,x,25.1µM*,-15.5%
O=C(CNC(=O)c1cccs1)NCC(=O)OCC(=O)c1ccc([N+](=O)[O-])cc1,x,2.24µM*,x
Cc1cc(C)cc(N2C(=O)NC(=O)/C(=C\c3cccn3-c3ccccc3)C2=O)c1,x,-7.5%,7.08µM*
SMILES,IMPase cell inh,ALDH1A1 inh,HPGD block
Cc1nc2ccc(Cl)cn2c1P(=S)(N1CCOCC1)N1CCOCC1,8.2,10.4%,-4.1%
CCCCC(CC)COC(=O)c1ccccc1C(=O)OCC(CC)CCCC (stereo not given),x,22.4µM*,-7.0%
CCN1C(=O)/C(=C/c2ccc(N(CC)CC)cc2OC)C(=O)NC1=S,x,10µM*,x
CC(=O)Nc1cc(C(=O)N2CCC3(CC2)OCCO3)ccc1Sc1ccc(C)cc1,0.7,u,-9.8%
Cc1ccc(/C=C2\C(=O)NC(=S)N(c3ccccc3F)C2=O)s1,-11.2,8.91µM*,2.24µM*
COc1ccc(C[C@H]2c3cc(OC)c(OC)cc3CCN2C)cc1OC,-3.2[20.6 µM],2.5%[20.9 µM],-7.6%
O=Cc1ccc(Cl)cc1Cl,x,-14.2%,-6.9%
CC1(C)C(O)CC(O)[C@]2(C)C1CC(=O)[C@]1(C)C2CC[C@@]2(C)C(c3ccoc3)OC(=O)C3OC321 (stereo not given in full),x,11.4%,-16.9%
COc1ccc(/C=C2/C(=O)NC(=S)N(C3CC3)C2=O)cc1CN1C(=O)c2ccccc2C1=O,-6.1,20µM*,14.1µM*
COc1ccccc1-n1c(-c2ccoc2)nc2ccccc2c1=O,-1.0,u,-10.6%
O=[N+]([O-])c1ccc2nc(N3CCNCC3)ccc2c1,6.4,25.1µM*,-15.6%
Cc1cccc(CN2CCN(CC(=O)N3CCC4(CC3)OCCO4)C2=O)c1,-1.5,7.6%,-6.5%
CCN(CC)c1ccc(/C=C2/C(=O)NC(=O)N(Cc3ccco3)C2=O)cc1,-1.9,0.562µM*,10µM*
C=CCN=C=S,x,-12.2%,6.4%

# Screening results: PubChem BioAssay, National Center for Advancing Translational Sciences (NCATS)
